Assay outcomes (PubChem BioAssay)
Giardia FBPA inh – qHTS Assay for Inhibitors of Fructose-1,6-bisphosphate Aldolase from Giardia Lamblia | hit rate 0.71% among 290,000 | AID 2451, 2010 | Potency, µM (highest dose often 59.6 µM), without a hit: at the top dose activity, negative = inhibition, most hits filed as inhibitors | purified Giardia FBPA | A8B2U2; also: nearly all actives have a fitted effect of over 55% in size
Target sequence (A8B2U2 whole entry, looked up): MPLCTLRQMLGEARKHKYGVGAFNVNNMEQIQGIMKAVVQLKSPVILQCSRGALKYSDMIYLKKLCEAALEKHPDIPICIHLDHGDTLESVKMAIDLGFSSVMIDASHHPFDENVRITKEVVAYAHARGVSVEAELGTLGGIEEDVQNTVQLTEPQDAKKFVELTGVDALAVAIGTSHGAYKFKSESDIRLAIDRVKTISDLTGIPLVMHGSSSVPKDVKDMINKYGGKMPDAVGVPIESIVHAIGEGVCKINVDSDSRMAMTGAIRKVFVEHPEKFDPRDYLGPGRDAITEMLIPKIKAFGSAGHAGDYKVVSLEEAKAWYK
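Giardia FBPA (40 nM reagent) was preincubated 10 min at RT with compound (up to 57.5 uM final), then substrate plus GAPDH/TPI/NAD/arsenate coupling system with diaphorase/resazurin was added; resorufin fluorescence (525/598 nm) was read after 20 min.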
AMA1 RON2 block – qHTS for Inhibitors of AMA1-RON; Towards Development of Antimalarial Drug Lead: Primary Screen | hit rate 0.2% among 360,000 | AlphaScreen AMA1-biotinylated RON2 peptide binding | Plasmodium falciparum AMA1 (3D7) - RON2 peptide interaction | Potency, µM (series often up to 58.2 µM), for inactives: top-dose activity change, negative = inhibition, usual class: inhibitors | AID 720542, 2013;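 also: 0% = vehicle wells and -100% = peptide control; nearly all actives have a fitted effect of over 45% in size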
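AMA1 (3D7) with his tag at 25 nM final met compounds first, then biotinylated RON2 peptide at 25 nM; detection used donor plus acceptor beads, 10 µg/mL apiece, read by AlphaScreen after 30 min at room temperature.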
AmpC inh no detg – qHTS Inhibitors of AmpC Beta-Lactamase (assay without detergent); AmpC nitrocefin hydrolysis, absorbance 480 nm, 0.0001% Triton; Potency, µM (doses to about 57.1 µM), for the others: top-dose activity change, negative = inhibition, usual class: inhibitors; hit rate 0.52% among 330,000; AID 485341, 2010;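 also: plate controls were no compound for no effect and no enzyme for full effect; nearly all actives have a fitted effect of over 20% in size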
Target sequence (P00811 whole entry, looked up): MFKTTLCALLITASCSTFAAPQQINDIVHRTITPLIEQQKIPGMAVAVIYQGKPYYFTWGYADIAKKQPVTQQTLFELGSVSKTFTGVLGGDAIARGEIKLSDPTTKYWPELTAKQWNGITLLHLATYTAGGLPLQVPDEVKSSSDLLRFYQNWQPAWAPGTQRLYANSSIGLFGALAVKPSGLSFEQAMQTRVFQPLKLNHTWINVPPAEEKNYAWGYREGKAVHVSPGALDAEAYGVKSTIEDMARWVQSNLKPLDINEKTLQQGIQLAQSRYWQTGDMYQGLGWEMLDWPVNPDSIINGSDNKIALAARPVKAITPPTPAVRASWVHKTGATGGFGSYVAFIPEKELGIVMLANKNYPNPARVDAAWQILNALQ
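20 mM phosphate pH 7.0 + 0.01% (detergent screen) or 0.0001% Triton X-100; 5.3 nM AmpC reagent; cpd preinc 15 min RT; nitrocefin (800 uM stock) to start; A480 q20 s × 4 min; Activity was normalised to no-enzyme and no-compound control wells.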
AmpC detergent – qHTS Inhibitors of AmpC Beta-Lactamase (assay with detergent); P00811; AmpC hydrolysis of nitrocefin, absorbance 480 nm, 0.01% Triton; Potency, µM (highest dose often 114 µM), inactives show top-dose activity change, negative = inhibition, actives largely listed as inhibitors; hit rate 0.041% among 370,000; AID 485294, 2010;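 also: 0% = no-compound wells and -100% = no-enzyme wells; nearly all actives have a fitted effect of over 25% in size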
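20 mM phosphate pH 7.0 + 0.01% (detergent screen) or 0.0001% Triton X-100; 5.3 nM AmpC reagent; cpd preinc 15 min RT; nitrocefin (800 uM stock) to start; A480 q20 s × 4 min; Activity was normalised to no-enzyme and no-compound control wells.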
* hit, by the source's call; [ ] = dose if it differs, or a comment. The list is not random: actives were taken first. Their share in the collection is about 1.1%. Calls follow the shape of the dose curve; as a rule, active = well fitted curve in the direction sought with a large enough effect; inconclusive = small, poorly fitted or top-dose-only effect, or another doubt; inactive = no such curve, though single readings can be large; an effect the other way counts as inactive or inconclusive. Unless noted, % is scaled to controls: 0 for no effect and ±100 for the full control effect; potency is read from the fitted curve at half-maximal effect.

How did Cc1ccc2nc3sc(C(=O)Nc4ccc(N5CCOCC5)cc4)c(N)c3cc2c1 do in these assays?
Giardia FBPA inh: -2%; AmpC inh no detg: 0.35µM*; AmpC detergent: 1%

Results for COC(=O)c1c(NC(=O)CN2C(=O)NC3(CCc4ccccc4C3)C2=O)sc2c1CCCCC2 (centres undefined) ?
Giardia FBPA inh: 1%; AMA1 RON2 block: -5%; AmpC inh no detg: 3.5µM*; AmpC detergent: -16%

What do the screens show for `NC1=CC(=O)c2cccc3cccc1c23`?
Giardia FBPA inh: 20µM*; AmpC inh no detg: -28%; AmpC detergent: inconclusive

What do the screens show for `CCc1c(C)nc(SCC(=O)NNC(=O)Cc2ccc(OC)cc2)[nH]c1=O`?
Giardia FBPA inh: 1%; AMA1 RON2 block: 71%; AmpC inh no detg: 0%; AmpC detergent: 5%

How did O=C(NCc1ccc(Cl)s1)C1CCC(=O)N(CCc2ccccn2)C1 (centres undefined) do in these assays?
Giardia FBPA inh: 4%; AMA1 RON2 block: -3%; AmpC inh no detg: -7%; AmpC detergent: 2%

Results for Cc1ccn2cc(-c3ccc(O)c(O)c3)nc2c1 ?
Giardia FBPA inh: inconclusive; AMA1 RON2 block: 2.5µM*; AmpC inh no detg: -15%; AmpC detergent: -1%

Results for COc1cccc(/C=N/n2c(-c3n[nH]c4c3CCC4)n[nH]c2=S)c1O ?
Giardia FBPA inh: -14%; AMA1 RON2 block: 15%[2.32 µM]; AmpC inh no detg: -32%; AmpC detergent: inconclusive

How did COc1ccc(CNC(=O)CN2C(=O)COc3ccc(S(=O)(=O)N4CCCCCC4)cc32)cc1 do in these assays?
AmpC detergent: -12%

Results for O=C1CC(C(=O)Nc2ccc(C(=O)N3CCOCC3)cc2)C2(CCCCC2)O1 (centres undefined) ?
Giardia FBPA inh: 0%; AMA1 RON2 block: -2%; AmpC inh no detg: 5µM*; AmpC detergent: 3%

Results for CCC(=O)Nc1nc(-c2ccc3c(c2)OCCO3)cs1 ?
Giardia FBPA inh: -3%; AMA1 RON2 block: 0%; AmpC inh no detg: 40µM*; AmpC detergent: inconclusive

Results for COc1ccc(C2=Nc3ccccc3N(C(=O)c3cnccn3)C2C(=O)NC2CCCC2)cc1 (centres undefined) ?
AMA1 RON2 block: 2%

Results for CCc1ccc(S(=O)(=O)NC(=S)Nc2ccccc2)cc1 ?
Giardia FBPA inh: -6%; AMA1 RON2 block: -1%; AmpC inh no detg: -21%; AmpC detergent: 4%

Results for CC[n+]1ccccc1/C=C/c1ccc(N(C)C)cc1 ?
Giardia FBPA inh: 0%; AMA1 RON2 block: 0%; AmpC inh no detg: -15%; AmpC detergent: -9%

Results for O=C(NCc1ccccc1Cl)c1ccc(NC(=O)N2CCSc3ncccc32)cc1 ?
AmpC detergent: 0%

What do the screens show for `COc1ccc(/C(C)=N/OC/C(O)=C(\C#N)c2nc3ccccc3[nH]2)c(OC)c1`?
Giardia FBPA inh: -3%; AMA1 RON2 block: 82%; AmpC inh no detg: 14µM*; AmpC detergent: -12%

Results for O=C(NC(NC1CCS(=O)(=O)C1)C(=O)c1cccs1)c1ccccc1 (centres undefined) ?
Giardia FBPA inh: -1%; AMA1 RON2 block: 0%; AmpC inh no detg: -23%; AmpC detergent: inconclusive

How did Cc1ccc(-n2c(=O)c3ccccc3n(CC(=O)Nc3cccc(C(F)(F)F)c3)c2=O)cc1 do in these assays?
AmpC detergent: -3%

Results for CCOC(=O)C1=C(C)N=C2c3ccccc3C(=O)C2C1c1ccc(Cl)cc1 (centres undefined) ?
Giardia FBPA inh: -5%; AMA1 RON2 block: -17%; AmpC inh no detg: -44%; AmpC detergent: inconclusive

How did COC(=O)c1ccccc1NC1=C/C(=N\S(=O)(=O)c2cccs2)c2ccccc2C1=O do in these assays?
Giardia FBPA inh: inconclusive; AMA1 RON2 block: 3.2µM*; AmpC inh no detg: -55%; AmpC detergent: 0%

How did CN(C)CCCN1c2ccc(O)cc2Sc2ccc(Cl)cc21 do in these assays?
AMA1 RON2 block: 20µM*

What do the screens show for `CCCCN(CCCC)CCn1cnc2c([nH]c3ccc(OC)cc32)c1=O`?
Giardia FBPA inh: -1%; AMA1 RON2 block: -2%; AmpC inh no detg: 20µM*; AmpC detergent: inconclusive

What do the screens show for `Cc1ccc(NC(=S)Nc2nc(CC(=O)Nc3ccccc3)cs2)cc1`?
Giardia FBPA inh: -16%; AMA1 RON2 block: 65%; AmpC inh no detg: 14µM*; AmpC detergent: -2%

What do the screens show for `Cc1cccc(Cl)c1OCCN1CCCC1`?
Giardia FBPA inh: 25µM*; AMA1 RON2 block: 0%; AmpC inh no detg: -13%; AmpC detergent: -8%

How did NS(=O)(=O)c1cccc(NC(=O)c2cc(-c3cccs3)nc3ccccc23)c1 do in these assays?
Giardia FBPA inh: -24%; AMA1 RON2 block: -10%; AmpC inh no detg: 18µM*; AmpC detergent: 10%

How did COc1cc2c(C#N)c(N3CCOCC3)nc(N)c2c(N)n1 do in these assays?
Giardia FBPA inh: inconclusive; AMA1 RON2 block: -12%; AmpC inh no detg: -18%; AmpC detergent: 0%

What do the screens show for `CCCc1nc2ccccc2n1C(C(=O)NC(C)(C)C)C1CC1` (centres undefined)?
AMA1 RON2 block: -4%

What do the screens show for `S=C(NNc1cccc(Cl)c1)NC1CCCCC1`?
Giardia FBPA inh: -13%; AMA1 RON2 block: 6.3µM*; AmpC inh no detg: -33%; AmpC detergent: -1%

How did CCCc1nc(SC2CCCC2)c2c(=O)n(C)c(=O)n(C)c2n1 do in these assays?
Giardia FBPA inh: 10%; AMA1 RON2 block: 2%; AmpC inh no detg: 35µM*; AmpC detergent: inconclusive

How did CCOc1ccc(N(CC(=O)Nc2cccc(OC)c2)S(=O)(=O)c2c(C)noc2C)cc1 do in these assays?
Giardia FBPA inh: -12%; AMA1 RON2 block: -4%; AmpC inh no detg: 18µM*; AmpC detergent: inconclusive

What do the screens show for `Cc1ccc(-c2nc3nc(C)cc(C)n3c2Nc2ccc3c(c2)OCCO3)cc1`?
AmpC detergent: -6%

How did C=CCNc1nc(C(=O)OCC(=O)c2ccc(C)c([N+](=O)[O-])c2)cs1 do in these assays?
AMA1 RON2 block: 33%; AmpC inh no detg: 20µM*; AmpC detergent: 2%

How did CCOC(=O)C1CCCN(c2c(NCCN(CC)c3ccccc3)c(=O)c2=O)C1 (centres undefined) do in these assays?
Giardia FBPA inh: -12%; AMA1 RON2 block: -3%; AmpC inh no detg: 22µM*; AmpC detergent: 3%

What do the screens show for `Cc1cccc(N2CCN(C(=O)CN3C(=O)COc4ccc(S(=O)(=O)N5CCC(C)CC5)cc43)CC2)c1C`?
AmpC detergent: -3%

What do the screens show for `O=C1C(c2c(O)[nH]c3ccccc23)=Nc2ccccc21`?
Giardia FBPA inh: 1%; AMA1 RON2 block: -1%; AmpC inh no detg: -18%; AmpC detergent: -4%
